# Assay outcomes deposited in PubChem by several laboratories.
# The list is not random: actives were taken first. Their share in the collection is about 3.9%.
# Autofluor counter – compound fluorescence in toxin protease inhibitor counterscreen; 360,000 tested, 3.1% active; fluorescence intensity (no concentration beside the values); AID 624483; compound autofluorescence counterscreen, microsphere flow cytometry; active compounds read high; in the data active = fluorescence intensity above about 16000; inconclusive = no clear call, values can overlap the other calls
# Anthrax LF prot – inhibitors of Bacillus anthracis lethal factor protease; inhibition, % at 10 µM; P15917; 360,000 tested, 0.12% active; multiplex microsphere protease cleavage assay, LF; also: plate controls were buffer without enzyme for full effect and enzyme alone for no effect
# MazF activator – activators of E. coli MazEF toxin-antitoxin RNase; P0AE70; FAM/BHQ RNA-DNA oligo cleavage fluorescence, 5 h; activation, % at 20 µM; 350,000 tested, 0.32% active; AID 504720; in the data active = activation above about 50%
# Target sequence (P0AE70 whole entry, looked up): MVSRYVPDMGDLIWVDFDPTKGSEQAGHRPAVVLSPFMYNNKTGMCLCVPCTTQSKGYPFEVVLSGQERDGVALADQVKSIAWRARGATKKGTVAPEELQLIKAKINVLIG
# BH1578 lux ind – induces V. cholerae light production without autoinducers. V. cholerae BH1578 lux reporter, luminescence, 6 h. activation, % at 18.7 µM. 350,000 tested, 0.16% active. AID 588436; in the data active = activation mostly above about 9.7%, no sharp cut-off; inconclusive = no clear call, values can overlap the other calls; inactive = mostly below about 3.7%
# BoNT-A LC inh2 – BoNT A light chain protease inhibition; multiplex microsphere protease substrate cleavage, flow cytometry; inhibition, % at 10 µM; 360,000 tested, 0.17% active; AID 588499; also: plate controls were buffer without enzyme for full effect and enzyme alone for no effect
# BoNT F protease – BoNT F light chain protease inhibition. 360,000 tested, 0.22% active. AID 588497. inhibition, % at 10 µM. Multiplex microsphere protease cleavage assay, flow cytometry; in the data active = inhibition above about 35%, passing the limit was not always enough; inconclusive = no clear call, values can overlap the other calls; also: plate controls were buffer without enzyme for full effect and enzyme alone for no effect
# * = called active by the depositor; i = inactive; ? = inconclusive; . = no result given. Rule as the data show it, unless noted: active = inhibition above about 30%; inconclusive = no clear call, values can overlap the other calls; inactive = below that.
SMILES,Autofluor counter,Anthrax LF prot,MazF activator,BH1578 lux ind,BoNT-A LC inh2,BoNT F protease
CCN(CC)C(=O)C1=C(C)N(Cc2ccc(OC)cc2)C(=O)C(CC(=O)NCC2CCCCC2)C1 (centres undefined),3720,-0.5,-1.0,0.0,-0.4,0.6
COc1cc(NC2c3ncccc3C(=O)N2Cc2ccco2)cc(OC)c1 (centres undefined),20554*,-9.4,5.4,i,-0.1,-3.8
CC(O)(CS(=O)(=O)c1ccccc1)C(=O)Nc1ccc(C(F)(F)F)cc1 (centres undefined),10999,-0.8,-7.1,i,-0.6,-2.7
NC(N)=NS(=O)(=O)c1ccc(NC(=S)NC(=O)c2ccc(Br)cc2)cc1,3877,2.4,58.6*,0.4,0.2,-0.2
CCOC(=O)c1c(C)[nH]c(C)c1C(=O)CSc1nc2ccccc2[nH]1,10264,-3.3,7.4,i,-0.5,5.6
CC(C)(C)OC(=O)NCCCCCc1nnc(SCc2c(F)cccc2Cl)o1,3968,?,-1.5,-0.2,-1.4,58.7*
Cc1ccc(C(=O)Nc2ccccc2N2CCCC2)s1,4162,-6.2,-3.8,i,3.1,-17.8
O=C(N[C@@H](Cc1ccccc1)C(=O)OCc1ccccc1)c1ccco1,5182,-0.8,-1.9,0.5,1.2,-6.5
CCN(CC)S(=O)(=O)c1ccc(C(=O)/C=C/c2ccc(-c3ccc([N+](=O)[O-])cc3)o2)cc1,4161,47.5*,297.7*,-0.8,79.3*,25.9
COc1ccc(Nc2nc3ccccc3nc2NS(=O)(=O)c2cccs2)c(OC)c1,4658,-3.6,-4.5,i,-0.1,-6.6
Cc1ccc(/C=C/C(=O)Nc2cc(=O)n(C)c(=O)n2C)o1,2479,-1.4,5.8,-0.3,-0.2,4.3
CCOC(=O)N1CCN(C(=O)CCc2ccc(S(=O)(=O)NCCc3ccccc3)cc2)CC1,22791*,-5.0,-0.6,-0.4,1.8,4.8
C(=N\n1cnnc1)/c1ccc2ncccc2c1,20485*,-3.5,7.3,i,?,7.9
O=c1c2cc(N3CCOCC3)ccc2[nH]c(=S)n1CCCN1CCCCCC1,21083*,-5.3,1.2,0.1,?,-5.0
CCOC(=O)c1c(C)c(C(=O)NCc2ccc3c(c2)OCO3)c(C)n1C,16759*,-2.4,1.3,i,-2.1,-7.9
O=C(NC1CCCCC1)C1CCCN(c2nnnn2-c2ccccc2)C1 (centres undefined),17148*,-3.0,1.5,2.2,?,-5.5
CCOC(=O)C1=C(O)c2ccccc2C(=O)/C1=C\c1ccc(CC)cc1,21598*,-2.6,25.4,-0.3,6.3,3.3
CN(C)C(=O)c1nc2ccc(Cl)cn2c1CN1CCCC(OCc2cccnc2)C1 (centres undefined),2504,-0.5,1.7,-0.3,0.0,-1.2
CC(=O)N(C)c1ccc(NC(=O)Cc2cccs2)cc1,4018,8.3,0.2,i,2.3,-4.7
C/C(=N\NC(=O)C(C)Oc1ccc([N+](=O)[O-])cc1)c1ccccn1 (centres undefined),24747*,-5.3,4.9,0.9,?,-3.7
O=c1[nH]c2cccnc2n1Cc1ccco1,21423*,0.3,-0.9,i,?,-4.5
CCOc1cccc(C(=O)N(Cc2ccc(F)cc2)C2CCS(=O)(=O)C2)c1 (centres undefined),21464*,0.1,12.0,-2.7,?,-1.9
COc1ccc(OC(=O)c2cccc(S(=O)(=O)N3CCCC3)c2)cc1,24453*,-3.0,-0.6,-1.4,-4.7,-5.3
COc1cnc(SCc2c(Cl)cccc2Cl)nc1Cl,20944*,-6.7,-6.4,-0.2,-3.4,-7.1
Cc1noc(C)c1NC(=O)N(C)C[C@@H]1Oc2cc(Br)ccc2S(=O)(=O)N([C@H](C)CO)C[C@@H]1C,3538,3.9,3.4,-0.4,0.2,5.6
SMILES,Autofluor counter,Anthrax LF prot,MazF activator,BH1578 lux ind,BoNT-A LC inh2,BoNT F protease
COC(=O)c1ccc(NC(=O)CSCc2ccc(C)cc2)cc1,22818*,-3.5,-10.8,-0.3,1.0,0.5
CCn1ncc(CNC(=O)C2(C)CC2(Cl)Cl)c1C (centres undefined),10762,0.0,6.7,-0.7,1.5,12.1
CN1/C(=C/C2CC(=O)NC2=O)C(C)(C)c2ccccc21 (centres undefined),19664*,1.6,-10.1,i,5.1,4.5
CC1CCN(c2nc3c(c(=O)n(C)c(=O)n3C)n2CCSc2nc3ccccc3s2)CC1,9205,-0.5,8.5,-0.4,0.0,3.7
CC(=O)Nc1ccc(SCc2c(C)noc2C)cc1,3175,29.7*,2.6,0.0,-0.4,27.2
Cc1nn(C(C)C(=O)N/N=C/c2ccc(N(C)C)cc2)c(C)c1[N+](=O)[O-] (centres undefined),3536,-9.4,2.0,-1.1,-0.4,?
O=c1[nH]c(CSc2nnc(-c3ccncc3)n2Cc2ccco2)nc2ccccc12,22482*,-1.1,1.1,-1.2,?,-3.6
C[C@H]1CCCCO[C@H](CN(C)S(=O)(=O)c2cn(C)cn2)[C@@H](C)CN([C@@H](C)CO)C(=O)c2cc(NS(=O)(=O)c3ccccc3)ccc2O1,3459,-1.8,-2.7,-0.5,-0.1,0.1
O=C(c1ccco1)N1CCN(S(=O)(=O)c2ccccc2)CC1,3779,6.3,4.6,-0.3,-0.8,-19.2
COc1ccc(CNC(=O)[C@H](C)NC(=O)C2CCN(S(=O)(=O)c3ccc(C)cc3)CC2)cc1,18265*,-9.4,-2.1,-0.2,?,5.8
CCN(C(=O)c1ccc(NC(C)=O)cc1)c1ccccc1,21341*,0.2,0.7,i,4.1,2.7
CC(C)CCNC(=O)CO/N=C/c1ccccc1OC(F)F,1976,-0.8,6.8,-0.6,-0.7,-5.2
CC(C)c1ccc(S(=O)(=O)N2CCN(C(=O)C3CCN(C(=O)c4ccc(F)cc4)CC3)CC2)cc1,4454,-1.3,6.2,i,-0.8,-4.9
CCOC(=O)c1c(C)c(C(=O)NC(C)COC)c(C)n1C (centres undefined),17439*,-3.2,7.7,i,?,-4.8
Cc1oc(-c2ccccc2F)nc1CN1CCC(C(=O)NCc2cccnc2)CC1,20391*,-0.6,1.0,5.9,1.2,1.4
COC(=O)c1ccc(OCC(=O)Nc2nn(-c3ccccc3)nc2C(N)=O)cc1,22226*,0.0,-36.3,3.8,?,-3.6
O=C(COC(=O)Cc1cccc(F)c1)NC(=O)NC1CCCCC1,4958,-1.0,1.3,1.7,0.3,1.9
c1ccc2c(CN3CCCCCCC3)c[nH]c2c1,17395*,-2.7,0.7,i,-1.7,-5.1
NS(=O)(=O)c1ccc(-c2ccc(C=NC3CCS(=O)(=O)C3)o2)cc1 (centres undefined),10884,0.7,5.9,-0.4,0.2,-7.0
Cn1c(=O)c2c(nc(CN3CCN(C(=O)c4ccco4)CC3)n2Cc2ccccc2)n(C)c1=O,2228,2.9,4.5,-5.0,-0.3,-5.0
CCCc1nc(SCC(N)=O)[nH]c(=O)c1CC,22995*,-5.2,-2.9,-0.2,1.6,-0.3
Cc1cccc2cc(C(c3nnnn3C(C)(C)C)N3CCN(C(=O)c4ccco4)CC3)c(=O)[nH]c12 (centres undefined),5518,-2.7,6.8,i,1.7,-1.8
Cc1cc2nc(-c3ccc[nH]c3=O)n(Cc3ccccc3F)c2cc1C,3324,0.5,-1.4,i,-1.1,0.6
CC(C)(CCC(=S)N1CCOCC1)c1ccccc1,3516,-4.4,6.3,-5.6,0.3,-0.4
